Sampled rows, rich in hits. Any-hit rate of the full collection: about 5.9%.
ABHD5-PLIN5 inh = inhibitors of human ABHD5-perilipin-5 interaction | Q00G26+Q8WTS1 | Split G. princeps luciferase complementation, luminescence, 4 h | inhibition, % at 4 µM | hit rate 0.78% among 360,000 | AID 602281;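 active = inhibition above the mean inhibition across every tested compound plus 3 SD, cut at about 22% in these data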;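 also: 0% = DMSO only wells and the 100% control is not disclosed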
Rtt109 HAT inh = inhibitors of Candida albicans Rtt109/Vps75 histone acetyltransferase; Q5AAJ8; purified Rtt109/Vps75, ThioGlo CoA-SH fluorescence, 4 h; inhibition, % at 34.9 µM; hit rate 0.16% among 330,000; AID 540336;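 active = inhibition of at least 50% in every replicate; inconclusive = best replicate reaches 50% inhibition but some replicates fall short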
Target sequence (Q5AAJ8 whole entry, looked up): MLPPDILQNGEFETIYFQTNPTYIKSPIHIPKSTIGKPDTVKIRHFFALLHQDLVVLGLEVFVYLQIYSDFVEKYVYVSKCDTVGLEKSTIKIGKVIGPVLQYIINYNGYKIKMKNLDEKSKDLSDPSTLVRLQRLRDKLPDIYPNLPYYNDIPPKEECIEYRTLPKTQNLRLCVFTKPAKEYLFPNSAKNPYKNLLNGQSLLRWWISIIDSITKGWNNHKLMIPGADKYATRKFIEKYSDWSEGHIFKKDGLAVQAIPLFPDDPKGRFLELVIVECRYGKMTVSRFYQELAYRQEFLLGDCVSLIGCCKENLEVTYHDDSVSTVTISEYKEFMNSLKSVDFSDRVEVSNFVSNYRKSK
LANA-H2B inh = blocks KSHV LANA binding to histone H2A/H2B; Q9QR71; cell-free LANA-H2A/H2B peptide, fluorescence polarization; inhibition, % (no concentration beside the values); hit rate 0.6% among 320,000; AID 2629; in the data active = inhibition mostly above about 10%, no sharp cut-off; inactive = mostly below about 6.7%
ALR inh = blocks human ALR sulfhydryl oxidase activity | P55789 | purified ALR, DTT oxidation, H2O2 HRP-luminol luminescence | inhibition, % (concentration not given with the values) | hit rate 3.8% among 290,000 | AID 485317;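 active = mean replicate inhibition above about 79%, with every replicate also reaching it, limit read from the data; inconclusive = only one of the two criteria met; inactive = mean below limit and not every replicate reaching it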
PRMT1 FP inh = blocks human protein arginine methyltransferase 1. hit rate 1.3% among 370,000. recombinant PRMT1, activity-based probe fluorescence polarization. AID 652257. Q99873. inhibition, % at 2.79 µM;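 active = inhibition above about 21% made by adding two undisclosed values, limit read from the data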
Target sequence (Q99873 whole entry, looked up): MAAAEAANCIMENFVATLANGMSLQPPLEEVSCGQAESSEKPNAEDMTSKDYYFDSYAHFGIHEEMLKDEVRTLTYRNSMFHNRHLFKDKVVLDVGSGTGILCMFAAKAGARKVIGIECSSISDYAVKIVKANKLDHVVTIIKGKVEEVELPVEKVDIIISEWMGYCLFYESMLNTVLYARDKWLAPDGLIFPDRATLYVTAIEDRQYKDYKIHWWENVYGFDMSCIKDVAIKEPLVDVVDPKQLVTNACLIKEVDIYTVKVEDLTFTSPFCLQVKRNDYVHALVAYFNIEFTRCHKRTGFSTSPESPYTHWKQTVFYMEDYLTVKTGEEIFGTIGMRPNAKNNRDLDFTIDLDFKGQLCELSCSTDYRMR
rCAG RNA binder = binds r(CAG) RNA repeats | AID 651821 | hit rate 1.3% among 370,000 | inhibition, % at 3 µM | r(CAG) RNA repeat, TO-PRO-1 dye displacement fluorescence;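 active = inhibition above the plate cutoff, the mean of all test compounds on that plate plus 3 SD, cut at about 35% in these data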;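 also: 0% = DMSO alone and 100% = 100 µM mitoxantrone as full dye displacement; higher means more dye released from RNA so lower well fluorescence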
PRMT1 confirm = confirmation of human PRMT1 inhibitors; shares compounds with PRMT1 FP inh; recombinant His-PRMT1, activity-based probe fluorescence polarization; inhibition, % at 2.79 µM; hit rate 42% among 3,300;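 active = mean inhibition across replicates above the hit cutoff derived for the earlier primary screen, cut at about 22% in these data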
Starred values were filed as active, the others as inactive.

Results for C=CCN=C1NC(c2cccc(F)c2)C(C(=O)OC)=C(C)N1Cc1ccccc1C(F)(F)F (stereo not drawn) ?
PRMT1 FP inh: -5.7; rCAG RNA binder: 4.2

Results for CCn1c2ccccc2c2cc(C=NNC(=O)c3ccoc3C)ccc21 ?
PRMT1 FP inh: 5.3; rCAG RNA binder: 14.8

Results for COc1cccc(NC(=O)CSc2nc3c(sc4ccccc43)c(=O)n2CCN(C)C)c1 ?
ABHD5-PLIN5 inh: 13.4; Rtt109 HAT inh: 142.0*; LANA-H2B inh: -2.9; ALR inh: 99.8*; PRMT1 FP inh: 67.9*; rCAG RNA binder: 0.1; PRMT1 confirm: 67.9*

How did COc1cc2[nH]c(=O)n(C3CCCCC3)c(=O)c2cc1OC do in these assays?
ABHD5-PLIN5 inh: -4.4; Rtt109 HAT inh: -8.3; LANA-H2B inh: 4.9; ALR inh: 0.5; PRMT1 FP inh: -3.3; rCAG RNA binder: 0.8

How did CC1(C)CC(NC(=O)c2ccccc2C(=O)NC2CC(C)(C)NC(C)(C)C2)CC(C)(C)N1 do in these assays?
ABHD5-PLIN5 inh: 3.1; Rtt109 HAT inh: 1.8; LANA-H2B inh: 3.8; ALR inh: -3.3; PRMT1 FP inh: -2.2; rCAG RNA binder: 1.6

Results for CCOC(=S)SCc1cn2cccc(C)c2n1 ?
ABHD5-PLIN5 inh: -14.4; Rtt109 HAT inh: -12.9; LANA-H2B inh: 0.8; ALR inh: -67.9; PRMT1 FP inh: 56.7*; rCAG RNA binder: 0.6; PRMT1 confirm: 12.0

How did CSCSC1=C(C#N)C(c2ccccc2Cl)C(C(C)=O)=C(C)N1 (stereo not drawn) do in these assays?
ABHD5-PLIN5 inh: 1.9; LANA-H2B inh: 3.9; ALR inh: -8.0; PRMT1 FP inh: 26.5*; rCAG RNA binder: 3.7; PRMT1 confirm: 4.0

Results for CN(C(=O)CN1C(=O)S/C(=C\c2ccc(F)cc2)C1=O)C1CCS(=O)(=O)C1 (stereo not drawn) ?
ABHD5-PLIN5 inh: 0.7; Rtt109 HAT inh: -3.7; LANA-H2B inh: -0.7; ALR inh: -3.7; PRMT1 FP inh: -2.0; rCAG RNA binder: -1.9

Results for O=C1CN(/N=C/c2ccc([N+](=O)[O-])o2)C(=O)N1 ?
ABHD5-PLIN5 inh: 7.0; LANA-H2B inh: -11.7; ALR inh: -22.2; PRMT1 FP inh: 29.6*; rCAG RNA binder: 0.1; PRMT1 confirm: -1.4

What do the screens show for `Nc1c(C(=O)N2CCOCC2)sc2nc(N3CCOCC3)c3c(c12)CCCC3`?
ABHD5-PLIN5 inh: -1.9; Rtt109 HAT inh: 4.8; LANA-H2B inh: -5.6; ALR inh: -5.0; PRMT1 FP inh: 33.8*; rCAG RNA binder: -3.4; PRMT1 confirm: 11.6

How did Cc1ccc(NC(=O)NCc2ccco2)cc1[N+](=O)[O-] do in these assays?
PRMT1 FP inh: -9.7; rCAG RNA binder: 2.9

Results for Nc1ccc2nc3c(=O)n(C4CCCCC4)c(=O)[nH]c3nc2c1 ?
ABHD5-PLIN5 inh: -7.7; Rtt109 HAT inh: -5.7; LANA-H2B inh: 72.2*; PRMT1 FP inh: 145.2*; rCAG RNA binder: inactive; PRMT1 confirm: 132.5*

How did CCOC(=O)c1oc2ccccc2c1CN1CCN(C(=O)c2ccccc2)CC1 do in these assays?
ABHD5-PLIN5 inh: -4.0; Rtt109 HAT inh: 3.5; LANA-H2B inh: -1.4; ALR inh: -2.7; PRMT1 FP inh: 0.8; rCAG RNA binder: -3.0

How did COCC(=O)Nc1ccc(C)c(Cl)c1 do in these assays?
ABHD5-PLIN5 inh: -1.3; Rtt109 HAT inh: -6.1; LANA-H2B inh: 0.8; PRMT1 FP inh: -3.3; rCAG RNA binder: 0.1

Results for C[C@H]1[C@@H](OC(=O)NCc2ccco2)CC[C@@]23CCCN2C(=O)CCC[C@@H]13 ?
PRMT1 FP inh: 5.9

Results for CCOC(=O)C1=C(C)N=c2s/c(=C\c3ccc(OC(C)=O)cc3)c(=O)n2C1/C=C/c1ccccc1 (stereo not drawn) ?
ABHD5-PLIN5 inh: -4.4; Rtt109 HAT inh: 1.1; LANA-H2B inh: 1.5; ALR inh: 38.6; PRMT1 FP inh: -0.2; rCAG RNA binder: 4.8

How did CC(=O)Oc1cccc(N2C(=O)C3C4C=CC(C4=C(C)C)C3C2=O)c1 (stereo not drawn) do in these assays?
ABHD5-PLIN5 inh: 9.6; Rtt109 HAT inh: 5.8; LANA-H2B inh: -2.1; ALR inh: -8.0; PRMT1 FP inh: 64.4*; rCAG RNA binder: -2.4; PRMT1 confirm: 14.2

Results for CC(=O)Oc1ccc(N2C(=O)CC(N3CCOCC3)C2=O)cc1 (stereo not drawn) ?
ABHD5-PLIN5 inh: 2.9; Rtt109 HAT inh: 1.3; LANA-H2B inh: 0.2; ALR inh: -6.6; PRMT1 FP inh: 42.6*; rCAG RNA binder: 4.1; PRMT1 confirm: 10.7

Results for CN1CCc2c(sc(/N=C/c3ccco3)c2C(N)=O)C1 ?
ABHD5-PLIN5 inh: -4.8; Rtt109 HAT inh: -38.1; LANA-H2B inh: -19.2; PRMT1 FP inh: 25.3*; rCAG RNA binder: -6.3; PRMT1 confirm: 6.0

How did Cn1c(=O)c2c(-c3ccccc3)n(-c3ccccc3)cc2n(C)c1=O do in these assays?
ABHD5-PLIN5 inh: 3.0; PRMT1 FP inh: -1.5; rCAG RNA binder: 3.5

How did O=C(O)c1ccccc1C(=O)Nc1n[nH]c(=S)s1 do in these assays?
ABHD5-PLIN5 inh: -10.1; Rtt109 HAT inh: -5.8; LANA-H2B inh: 4.1; ALR inh: 54.2; PRMT1 FP inh: 31.1*; rCAG RNA binder: 3.3; PRMT1 confirm: 9.6

How did Cc1c(C(c2cccc([N+](=O)[O-])c2O)c2c(C)n(C)n(-c3ccccc3)c2=O)c(=O)n(-c2ccccc2)n1C do in these assays?
ABHD5-PLIN5 inh: -2.0; Rtt109 HAT inh: 4.2; LANA-H2B inh: 6.0; ALR inh: -0.4; PRMT1 FP inh: 3.5; rCAG RNA binder: 4.2

How did Cc1ccc(CNC(=O)CC(C)S(=O)(=O)c2ccc3c(c2)NC(=O)CO3)cc1 (stereo not drawn) do in these assays?
ABHD5-PLIN5 inh: -5.2; Rtt109 HAT inh: 1.0; LANA-H2B inh: -0.2; ALR inh: -2.3; PRMT1 FP inh: 6.5; rCAG RNA binder: -2.3

What do the screens show for `N/C(=N\OC(=O)c1ccccc1Cl)c1ccccn1`?
ABHD5-PLIN5 inh: 3.7; Rtt109 HAT inh: 1.0; LANA-H2B inh: 1.7; ALR inh: -2.4; PRMT1 FP inh: 1.7; rCAG RNA binder: 1.1

How did Cc1ccccc1CSCC1Nc2ccc(C(=O)NCCc3ccccc3)cc2NC1=O (stereo not drawn) do in these assays?
ABHD5-PLIN5 inh: -5.1; PRMT1 FP inh: 49.2*; rCAG RNA binder: 21.0; PRMT1 confirm: 65.0*

What do the screens show for `C=CCOc1ccc(Br)cc1/C=C1/SC(=Nc2ccc(C(=O)O)cc2)NC1=O`?
ABHD5-PLIN5 inh: 7.8; Rtt109 HAT inh: 1.2; PRMT1 FP inh: 4.4; rCAG RNA binder: 13.5

What do the screens show for `Cc1ccc(NC(=O)c2sc3nc(N4CCOCC4)c4c(c3c2N)CCCC4)cc1`?
ABHD5-PLIN5 inh: -18.9; PRMT1 FP inh: 26.5*; rCAG RNA binder: 10.2; PRMT1 confirm: 19.8

What do the screens show for `Cc1cccc(NCc2nc3ccccc3n2Cc2ccccc2)c1`?
ABHD5-PLIN5 inh: 1.3; Rtt109 HAT inh: 11.9; LANA-H2B inh: 0.1; ALR inh: 23.8; PRMT1 FP inh: 1.9; rCAG RNA binder: -4.9

How did CCCc1ccc2c(C)cccc2n1 do in these assays?
PRMT1 FP inh: -6.1; rCAG RNA binder: 1.1

High-throughput results: PubChem, several laboratories
